Records with an inconclusive call do not appear. Entries that show only a call come without a potency. Calls of active or inactive are those of the source. The call rests on the fitted dose curve; in most records, active means well fitted inhibition curve with a large enough effect; inconclusive means small, poorly fitted or top-dose-only effect; inactive means no such curve, though single readings can be large or run the other way.
Potency means the concentration at half of the fitted maximal effect.

For the test, the target named is Coelenterazine h 2-monooxygenase (Renilla reniformis) (UniProt P27652). Kind of test: qHTS Assay for Inhibitors of Sea Pansy Luciferase from the GSK Published Protein Kinase Inhibitor Set. The note with it: purified Renilla luciferase, luminescence; series mostly up to 57.5 µM. The gist of the method: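 qHTS (roughly 60 uM down to 300 pM) against 1 nM Renilla luciferase, substrate coelenterazine h 5 uM, Tris acetate pH 7.5 buffer with NaCl, Tween-20 and BSA. Luminescence measured after an average 2 min incubation.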
Coelenterazine h 2-monooxygenase (Renilla reniformis), sequence (P27652 whole entry, looked up): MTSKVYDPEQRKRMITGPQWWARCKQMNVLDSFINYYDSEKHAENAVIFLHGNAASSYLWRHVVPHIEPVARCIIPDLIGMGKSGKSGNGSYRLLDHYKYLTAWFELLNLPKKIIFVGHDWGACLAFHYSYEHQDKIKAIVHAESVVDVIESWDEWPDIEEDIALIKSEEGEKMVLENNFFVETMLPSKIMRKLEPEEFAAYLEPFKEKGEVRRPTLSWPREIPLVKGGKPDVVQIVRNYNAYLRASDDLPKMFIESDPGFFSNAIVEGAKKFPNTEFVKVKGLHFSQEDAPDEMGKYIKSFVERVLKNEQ
On to `O=S(=O)(CCOCc1ccc(-c2ccc3ncnc(Nc4ccc(OCc5cccc(F)c5)c(Cl)c4)c3c2)o1)c1ccccc1`, for which the Potency entry was “inactive”.

Consider `COc1cc(Nc2ncc3c(C)nc(-c4cccc(C(F)(F)F)c4)n3n2)cc(OC)c1OC`, for which the Potency entry was “inactive”.

With `Cc1c2ccc(N(C)c3ccnc(Nc4cccc(S(N)(=O)=O)c4)n3)cc2nn1C`, the Potency was 18.3 µM (active).

With `CCn1c(-c2nonc2N)nc2ccncc21`, the Potency result was “inactive”.

For `COC(=O)Nc1nc2ccc(Oc3ccc(NC(=O)Nc4cccc(Cl)c4)cc3)cc2[nH]1`, the Potency result was “inactive”.

On to `Cc1cc(O)cc(C)c1C=Cc1cncc(C(N)=O)c1`, for which the Potency entry was “inactive”.

In the case of `CCC(=O)Nc1ccc(C)c(-c2ccc(C(=O)NCC3CC3)cc2)c1`, the Potency result is “inactive”.

`CCn1c(-c2nonc2N)nc2cnc(Oc3cccc(NC(=O)c4ccc(N(C)C)cc4)c3)cc21`: the Potency result is “inactive”.

On to `CS(=O)(=O)CCNCc1cc(-c2cc3c(Nc4ccc(OCc5cccc(F)c5)c(Cl)c4)ncnc3s2)cs1`, for which the Potency result was “inactive”.

As to `O=C(Nc1n[nH]c2nnc(-c3cccnc3)cc12)C1CC1`, the Potency entry was “inactive”.

With `Cc1ccc(C(=O)NC(C)C)cc1-c1ccc(C(=O)NCC2CC2)cc1`, the Potency entry was “inactive”.

With `CC(=O)Nc1cccc(C#Cc2cncnc2Nc2ccc(OCc3cccc(F)c3)c(Cl)c2)c1`, the Potency entry was “inactive”.

For the molecule `COc1cc2ncnc(Nc3ccc(C)c(O)c3)c2cc1OC`, the Potency result was “inactive”.

For `CN(C)CCCNc1nccc(-c2c(-c3ccc(F)cc3)nn3cc(C(F)(F)F)ccc23)n1`, the Potency result is “inactive”.

Turning to `CC1(C)CC(n2cnc(-c3ccc(F)cc3)c2-c2ccnc(N)n2)CC(C)(C)N1`, the Potency result was “inactive”.

With `Cc1nnc(-c2ccc(C)c(-c3ccc(C(=O)NCc4ccc(Cl)cc4)cc3)c2)o1`, the Potency entry is “inactive”.

As for `NC(=O)c1cc(-c2ccc(F)cc2)cc(-c2ccncc2)c1N`, the Potency entry is “inactive”.

`CCOc1ccc2c(-c3ccnc(Nc4cc(OC)cc(C(F)(F)F)c4)n3)cnn2n1`: the Potency result is “inactive”.

As to `Nc1ncnc2occ(-c3ccc(NC(=O)Nc4cc(C(F)(F)F)ccc4F)cc3)c12`, the Potency entry is “inactive”.

With `COc1ccc(-c2nn3ncccc3c2-c2ccnc(Nc3ccc(Cl)c(C(F)(F)F)c3)n2)cc1`, the Potency result is “inactive”.

In the case of `CC(=O)Nc1cccc(C#Cc2cncnc2Nc2ccc(OCc3cccc(F)c3)c(Cl)c2)n1`, the Potency result is “inactive”.

With `CCN1CCC(C(=O)Nc2n[nH]c3nnc(-c4cccc(F)c4F)cc23)CC1`, the Potency entry is “inactive”.

For the molecule `CC(=Nc1ccc(S(N)(=O)=O)cc1)c1c(O)[nH]c2ccccc12`, the Potency result was “inactive”.

With `NS(=O)(=O)c1ccc(N=Nc2c(O)[nH]c3cccc(CCc4ccncc4)c23)cc1`, the Potency result was “inactive”.

For the molecule `COc1cc2ncnc(Nc3ccc4c(cnn4Cc4ccccc4)c3)c2cc1OC`, the Potency result was “inactive”.

Regarding `COc1cc(C=NNc2ncnc3c2cnn3C(C)C)ccc1O`, the Potency result is “inactive”.

For `COc1ccc(-c2cc3c(N)ncnc3o2)cc1`, the Potency result was “inactive”.

Regarding `CCCN(CCS(C)(=O)=O)Cc1ccc(-c2ccc3ncnc(Nc4ccc(OCc5cccc(F)c5)c(Cl)c4)c3c2)o1`, the Potency entry is “inactive”.

For `CC(C)(CO)CNC(=O)c1ccc2[nH]c(O)c(N=Nc3ccc(S(N)(=O)=O)cc3)c2c1`, the Potency result is “inactive”.

For the molecule `COc1ccc(-c2nn3ncccc3c2-c2ccnc(Nc3ccc(F)c(F)c3)n2)cc1`, the Potency entry was “inactive”.

Consider `O=C(Nc1n[nH]c2nc(-c3ccco3)ccc12)C1CC1`, for which the Potency result is “inactive”.

With `CCn1c(-c2nonc2N)nc2cncc(C(=O)N3CCNCC3)c21`, the Potency entry is “inactive”.

For `CN1CCC(n2cnc(-c3ccc(F)cc3)c2-c2ccnc(N)n2)CC1`, the Potency result is “inactive”.

Turning to `CS(=O)(=O)Nc1cccc(-c2ccc3c(NC(=O)C4CC4)n[nH]c3c2)c1`, the Potency result was “inactive”.

As for `N#Cc1c(NC(=O)CN2CCOCC2)sc2c1CCCC2`, the Potency entry was “inactive”.

`CN1CCN(C(=O)c2ccc(NC(=O)Nc3ccc(N(C)c4ccnc(Nc5ccc(CS(C)(=O)=O)cc5)n4)cc3)cc2)CC1`: the Potency entry is “inactive”.

Consider `CN1CCC(C(=O)Nc2n[nH]c3nnc(-c4ccccc4)cc23)CC1`, for which the Potency result was “inactive”.

On to `COc1cc(Nc2nccc(-c3cnn4ncccc34)n2)cc(OC)c1`, for which the Potency result was “inactive”.

In the case of `CC1=C(C(=O)Nc2ccc3[nH]ncc3c2)C(c2ccc(F)cc2)NC(=O)N1` (centres undefined), the Potency result was “inactive”.

The record behind these values is PubChem BioAssay AID652015 (National Center for Advancing Translational Sciences (NCATS), 2013).
